Calls of active or inactive are those of the source. How the source made its calls: active means hit-call score of the fitted dose curve at least 0.9, where 1 is the maximum; inactive means score below 0.9.
The compounds below were run on Lipoprotein lipase (LPL), LPL (gene 4023) (assay: LTEA_HepaRG_LPL: Life Technologies and Expression Analysis (LTEA) Assay for Lipoprotein lipase (LPL) using HepaRG (AID 2283515)). Conditions: mRNA level, 48 h; actives raise or lower the signal.
Summary of the method: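 Differentiated HepaRG cells, plated 48 h, then exposed 48 h in serum-free induction medium to 8 concentrations (top 100 uM, half-log steps) in 0.5% DMSO, duplicate. LPL mRNA measured by qRT-PCR, normalized to ACTB, GAPDH and POLR2A.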

Row | Structure (SMILES) | outcome | AC50
1 | NC=O | inactive | 
2 | O=C1c2c(O)cccc2Cc2cccc(O)c21 | inactive | 
3 | O=C(O)c1cccnc1 | inactive | 
4 | CC(=O)[C@@]1(O)CC[C@H]2[C@@H]3CCC4=CC(=O)CC[C@]4(C)[C@H]3CC[C@@]21C | inactive | 
5 | CCc1nc(N)nc(N)c1-c1ccc(Cl)cc1 |  | 75.1 µM (active)
6 | O=Cc1ccccc1C=O | inactive | 
7 | O=C1CCCCC1 | inactive | 
8 | CCN(CC)CCOc1ccc(C(=C(Cl)c2ccccc2)c2ccccc2)cc1 |  | 17.8 µM (active)
9 | CN(C)C(=O)NC1(c2ccccc2)CCN(CCC[C@]2(c3ccc(Cl)c(Cl)c3)CCCN(C(=O)c3ccccc3)C2)CC1 | inactive | 
10 | N[C@@H](Cc1c[nH]c2ccccc12)C(=O)O | inactive | 
11 | CCCCCCC(CCCCCCCCCCC(=O)OCC(COC(C)=O)OC(C)=O)OC(C)=O (stereo not given) | inactive | 
12 | O=C(O)CC(O)(CC(=O)O)C(=O)O | inactive | 
13 | Cc1ccc(C(C)(C)C)c(O)c1 | inactive | 
14 | CCc1cc(C2=C(C(=O)O)N(c3ccccc3C(F)(F)F)S(=O)(=O)c3ccccc32)cc2c1OCO2 |  | 74.3 µM (active)
15 | CCOCCOCCO | inactive | 
16 | CC(N)=O | inactive | 
17 | C=CCCCCCCCCCCCC | inactive | 
18 | CSc1ccc(Oc2ccc(S(N)(=O)=O)cc2CN(C)C)cc1C |  | 77 µM (active)
19 | CC(C)c1cccc(C(C)C)c1NC(=O)NS(=O)(=O)c1cc(C(C)(C)O)co1 | inactive | 
20 | CCCCOC(=O)CCCCC(=O)OCCCC | inactive | 
21 | CC(C)(O)c1ccc(CNC(=O)c2cccnc2Oc2ccc(F)cc2)cc1 | inactive | 
22 | Cc1c(C)c2c(c(C)c1O)CCC(C)(COc1ccc(CC3SC(=O)NC3=O)cc1)O2 (stereo not given) |  | 4.12 µM (active)
23 | CCCCCCCC(=O)OC |  | 12.4 µM (active)
24 | O=C(O)CN(CC(=O)O)CC(=O)O | inactive | 
25 | O=[Si]=O | inactive | 
26 | COc1ccc(OC(F)(F)F)cc1CN[C@H]1CCCN[C@H]1c1ccccc1 |  | 82.9 µM (active)
27 | Cc1ccc(-c2cc(C(F)(F)F)nn2-c2ccc(S(N)(=O)=O)cc2)cc1 |  | 87.4 µM (active)
28 | CCCCCCCCCCCCCCCCO | inactive | 
29 | O=C1NC(=O)C(c2ccccc2)(c2ccccc2)N1 | inactive | 
30 | CC(=O)O | inactive | 

These compounds were tested on MicroRNA 122 (MIR122), gene 406906 (assay: LTEA_HepaRG_MIR122: Life Technologies and Expression Analysis (LTEA) Assay for MicroRNA 122 (MIR122) using HepaRG (AID 2283516; further: the transcript read is the microRNA miR-122)). Conditions: mRNA level, 48 h; actives raise or lower the signal.
Summary of the method: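 Differentiated human HepaRG cells in serum-free induction medium exposed 48 h to 8 half-log concentrations from 100 uM in 0.5% DMSO, duplicate. MIR122 quantified by Fluidigm TaqMan qRT-PCR, normalised to ACTB, GAPDH, POLR2A; fold change fitted bidirectionally versus DMSO.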

Row | Structure (SMILES) | outcome | AC50
31 | NC=O | inactive | 
32 | O=C1c2c(O)cccc2Cc2cccc(O)c21 | inactive | 
33 | O=C(O)c1cccnc1 | inactive | 
34 | CC(=O)[C@@]1(O)CC[C@H]2[C@@H]3CCC4=CC(=O)CC[C@]4(C)[C@H]3CC[C@@]21C | inactive | 
35 | CCc1nc(N)nc(N)c1-c1ccc(Cl)cc1 |  | 33.2 µM (active)
36 | O=Cc1ccccc1C=O | inactive | 
37 | O=C1CCCCC1 | inactive | 
38 | CCN(CC)CCOc1ccc(C(=C(Cl)c2ccccc2)c2ccccc2)cc1 |  | 78.8 µM (active)
39 | CN(C)C(=O)NC1(c2ccccc2)CCN(CCC[C@]2(c3ccc(Cl)c(Cl)c3)CCCN(C(=O)c3ccccc3)C2)CC1 | inactive | 
40 | N[C@@H](Cc1c[nH]c2ccccc12)C(=O)O | inactive | 
41 | CCCCCCC(CCCCCCCCCCC(=O)OCC(COC(C)=O)OC(C)=O)OC(C)=O (stereo not given) | inactive | 
42 | O=C(O)CC(O)(CC(=O)O)C(=O)O | inactive | 
43 | Cc1ccc(C(C)(C)C)c(O)c1 | inactive | 
44 | CCc1cc(C2=C(C(=O)O)N(c3ccccc3C(F)(F)F)S(=O)(=O)c3ccccc32)cc2c1OCO2 | inactive | 
45 | CCOCCOCCO | inactive | 
46 | CC(N)=O | inactive | 
47 | C=CCCCCCCCCCCCC | inactive | 
48 | CSc1ccc(Oc2ccc(S(N)(=O)=O)cc2CN(C)C)cc1C | inactive | 
49 | CC(C)c1cccc(C(C)C)c1NC(=O)NS(=O)(=O)c1cc(C(C)(C)O)co1 | inactive | 
50 | CCCCOC(=O)CCCCC(=O)OCCCC | inactive | 
51 | CC(C)(O)c1ccc(CNC(=O)c2cccnc2Oc2ccc(F)cc2)cc1 | inactive | 
52 | Cc1c(C)c2c(c(C)c1O)CCC(C)(COc1ccc(CC3SC(=O)NC3=O)cc1)O2 (stereo not given) |  | 83.9 µM (active)
53 | CCCCCCCC(=O)OC | inactive | 
54 | O=C(O)CN(CC(=O)O)CC(=O)O | inactive | 
55 | O=[Si]=O | inactive | 
56 | COc1ccc(OC(F)(F)F)cc1CN[C@H]1CCCN[C@H]1c1ccccc1 | inactive | 
57 | Cc1ccc(-c2cc(C(F)(F)F)nn2-c2ccc(S(N)(=O)=O)cc2)cc1 | inactive | 
58 | CCCCCCCCCCCCCCCCO | inactive | 
59 | O=C1NC(=O)C(c2ccccc2)(c2ccccc2)N1 | inactive | 
60 | CC(=O)O | inactive | 

Reference: PubChem BioAssay (EPA / NIEHS)
